# A selection: hits, their analogues and other compounds. The true share with any hit is near 1.8%.
# SUMO Mot1 rescue = blocks SUMOylation pathway, rescuing yeast Mot1-301 growth; AID 2716; 320,000 tested, 1% active; growth rescue, % at 18.8 µM; S. cerevisiae Mot1-301 growth rescue, ATP luminescence, 38.5C; percent above DMSO median, 100 means doubled;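 active = every valid replicate shows activation above 250% relative to neutral control wells; inactive = the rest, any valid replicate at or below 250%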;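 note: OY570 slx delta 5 strain wells were the positive control but not used for scaling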
# aDG glyco up = increases alpha dystroglycan glycosylation; Pro5-aDG cells, alpha-DG glycosylation AlphaScreen (IIH6); 0% Pro5, 100% B10-LARGE cell signal; activation, % at 10 µM; 360,000 tested, 0.22% active; AID 624168;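 active = activation of at least 8% versus controls, or a plate z-score of at least 8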;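 note: Pro5 are CHO cells carrying HIG-tagged alpha-DG that lacks glycosylation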
# AI-2 QS mod = modulators of Vibrio harveyi AI-2 quorum sensing system | AID 2094 | activity change, % at 7.5 µM | 300,000 tested, 0.4% active | Vibrio harveyi JMH597 AI-2 luminescence/OD600 ratio, 9 h; stronger effect = lower value; strain lacks LuxN and CqsS sensors; 0 = neutral-control median; in the data active = activity change below about -75%, passing the limit was not always enough; inconclusive = no clear call, values can overlap the other calls;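 note: luminescence divided by OD600 gain over 9 h not by final OD600 alone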
# Bfl-1 A1 inh = inhibitors of the anti-apoptotic protein A1, read as caspase activation; MEF A1-2A-BIM cells, Caspase-Glo 3/7 luminescence, 3 h; percent of clofoctol response, vehicle zero; caspase activation, % (no concentration beside the values); 330,000 tested, 0.066% active; AID 2462;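 active = over half of replicate activation scores above 10%, or exactly half above 10 with the replicate mean above 10; inconclusive = replicate mean below 10 yet half the replicates above 10; inactive = over half of replicates below 10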
# ARNT TACC3 PPI = disrupts binding between human ARNT and TACC3; AID 623870; AlphaScreen His-ARNT PAS-B/GST-TACC3 binding, luminescence; TACC3 fragment carries E629A point mutation; 390,000 tested, 0.66% active; Q9Y6A5; inhibition, % at 9.99 µM;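 active = mean inhibition of replicates at least 50% and at least half of replicates each reaching 50%; inconclusive = half or more replicates reach 50% but mean below 50%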;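 note: 0% = complete ARNT plus TACC3 wells and 100% = ARNT alone without TACC3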
# The depositor's hits bear a star; ? = inconclusive; / = no result given.
SMILES,SUMO Mot1 rescue,aDG glyco up,AI-2 QS mod,Bfl-1 A1 inh,ARNT TACC3 PPI
Cc1ccc(C(O)c2ncc(-c3ccc(Cl)cc3)[nH]2)cc1 (stereo unspecified),/,1,/,/,/
CCCN1CCN(C(=O)c2cn(CC(C)C)c(=O)c3cc(OC)c(OC)cc23)CC1,-26,0,15,1,2
C[C@H](CO)N1C[C@H](C)[C@@H](CN(C)C(=O)CCC(F)(F)F)OCCCC[C@H](C)Oc2ccc(NC(=O)CCCN(C)C)cc2C1=O,/,/,/,/,25*
OCCN1CCN(c2ncnc3c2sc2nc(N4CCOCC4)c4c(c23)CCC4)CC1,9,0,11,0,13
Cc1ccccc1S(=O)(=O)Cc1ccc(C(=O)N2CCN(c3cccc(C)c3C)CC2)o1,/,0,23,1,-18
N/C(=N\NC(=O)Nc1ccc(Cl)cc1)c1ccccn1,1,0,-3,0,66*
COc1ccc(C(C(=O)NC2CCCCC2)N(C(=O)CCl)c2cccc(Cl)c2)cc1 (stereo unspecified),328*,0,44,2,-7
Cc1cccc(NC(=S)N/N=C/c2cccc(O)c2)c1C,-12,1,-9,0,2
C/C(=N\Nc1ccccc1)c1c(O)cc(C)oc1=O,324*,0,16,1,1
C/C(=N\NC(=O)C1CC1)c1ccccc1Br,1,0,-3,0,-7
O=C1Nc2ccccc2C12OCC(COc1ccc(Cl)cc1)O2 (stereo unspecified),-12,1,-28,0,22
OCc1ccc(O)c2ncccc12,-19,1,8,0,71*
Cc1cc2c(N=O)c(NO)ccc2[nH]1,-7,1,63,0,80*
O=C(COC(=O)c1cc([N+](=O)[O-])ccc1N1CCOCC1)Nc1c(Cl)cccc1Cl,-1,0,18,0,-4
CC(=O)c1ccc(OCc2c(-c3ccccc3)nnn2CC(=O)NS(=O)(=O)c2ccccc2C)cc1,/,0,/,/,/
CCN1CCN(C(=S)NC(=O)/C=C/c2cccs2)CC1,676*,0,-15,-1,-4
O=C(CN1C(=O)CSC1=O)N1CCc2ccccc2C1,/,0,13,0,30*
COc1ccc(C2N(c3ccc(Cl)cc3)C(=O)C3CCCN32)cc1 (stereo unspecified),-7,0,-9,1,30*
CCCCc1cc(=O)oc2cc(OCC(=O)NCc3ccccn3)ccc12,322*,0,/,0,8
ClC(Cl)c1nnc(-c2ccccc2)c(-c2c[nH]c3ccccc23)n1,12,0,-77*,1,9
COc1ccc2c(c1)C(=O)N1[C@H]3c4cc(C)ccc4OC[C@@H]3[C@H](c3ccccc3)[C@]1(C)C(=O)N2,37,0,/,-1,1
CCc1nc(N=Nc2c(O)[nH]c3ccccc23)c2c3c(sc2n1)CCC3,-1,0,2,8.9*,4
COc1ccc(CCNc2nc(=S)[nH]c3cc(OC)c(OC)cc23)cc1OC,10,1,-1,0,56*
c1ccc(CSc2ccc(-c3ccccn3)nn2)cc1,122,0,-54,-2,65*
O=C(NCC1CCCO1)c1ccc(Cl)c(F)c1F (stereo unspecified),0,0,-4,0,/
SMILES,SUMO Mot1 rescue,aDG glyco up,AI-2 QS mod,Bfl-1 A1 inh,ARNT TACC3 PPI
CC(=O)Nc1cccc(C(=O)Nc2cccc3ncccc23)c1,92,0,14,0,13
COc1ccc(CC(=O)NNC(=O)c2cnccn2)cc1,-14,0,19,1,25
COc1ccc(N(CC(=O)N2CCN(C)CC2)S(C)(=O)=O)cc1OC,-2,0,12,1,-11
COc1ccc(N(CC(=O)Nc2ccccc2C)S(=O)(=O)c2c(C)[nH]c(=O)[nH]c2=O)cc1,-4,0,9,1,2
CCN(CC(=O)Nc1cccc(OC)c1)c1ncnc2sc(C)c(C)c12,17,3,-12,0,-2
O=C(CCC(=O)N1CCCCC1)Nc1ccc(Cl)c(Cl)c1,-14,0,-78*,0,15
CCOC(=O)c1sc(N)nc1C(C)(C)C,-16,0,33,-1,2
COc1ccc(CCCNC(=O)C2CCC(=O)N(Cc3ccccc3F)C2)cc1 (stereo unspecified),-7,0,10,1,5
